Measurements taken from PubChem BioAssay (EPA / NIEHS).
“And” between values parts separate entries of the source, which are not always exact repeats. Equal entries are not always repeated. Results filed as inconclusive are left out. Some structures have more than one record in an assay (separate samples or runs), and their calls can disagree. The source made the active and inactive calls. The calls were made as follows, unless noted: active = hit-call score of the fitted dose curve at least 0.9, where 1 is the maximum; inactive = score below 0.9.

Experiments:
[1] = ATG_TGFb_CIS: Attagene CIS-FACTORIAL HepG2 Assay for human Transforming Growth Factor (TGF) (AID 2282967); conditions: HepG2 Attagene CIS TGFb reporter, mRNA transcription; actives raise or lower the signal
Summary of the method: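 Transcript-level reporter readout: HepG2 transfectants, 24 h exposure, RNA to cDNA, reporter-specific PCR, fluorescent primer extension, capillary sizing against ROX standards. Gain- or loss-of-signal relative to DMSO.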

[2] = ATG_VDRE_CIS: Attagene CIS-FACTORIAL HepG2 Assay for human Vitamin D Receptor Element (VDRE) (AID 2282968); conditions: HepG2 VDRE cis-reporter transcription, actives raise or lower the signal
Summary of the method: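 Transiently transfected HepG2 cells carrying cis-regulated reporter transcription units were exposed for 24 h. Reporter mRNA was measured by RT-PCR with fluorescent labelling and capillary electrophoresis, and fitted in both directions against DMSO.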

[3] = molecular target: X-box-binding protein 1 (Homo sapiens) (UniProt P17861); assay: ATG_Xbp1_CIS: Attagene CIS-FACTORIAL HepG2 Assay for human X-box Binding Protein 1 (XBP1) (AID 2282972); conditions: HepG2 XBP1 cis-element reporter, Attagene multiplex; actives raise or lower the signal
Sequence of X-box-binding protein 1 (Homo sapiens) (P17861 whole entry, looked up): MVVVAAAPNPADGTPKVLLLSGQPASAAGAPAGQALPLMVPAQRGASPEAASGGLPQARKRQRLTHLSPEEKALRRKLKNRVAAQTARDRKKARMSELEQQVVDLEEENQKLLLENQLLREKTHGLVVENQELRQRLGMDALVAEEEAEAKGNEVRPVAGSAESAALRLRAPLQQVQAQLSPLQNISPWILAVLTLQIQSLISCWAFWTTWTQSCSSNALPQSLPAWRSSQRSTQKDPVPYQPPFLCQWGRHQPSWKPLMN
Summary of the method: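 HepG2, transient MRTU transfection (cis-promoter driven), 24 h compound exposure. Total RNA → oligo(dT) RT → PCR → 6-FAM labeling → HpaI cut → CE. Bidirectional fit vs DMSO.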

[4] = ATG_M_19_TRANS: Attagene TRANS-FACTORIAL HepG2 Assay for M19 Transcription Factor (Internal Marker) (AID 2282974; active = hit-call score of the fitted dose curve at least 0.9, where 1 is the maximum); conditions: HepG2 Attagene TRANS-FACTORIAL M19 internal marker reporter
Summary of the method: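 HepG2 transiently transfected with GAL4-UAS multiplex reporter constructs, exposed 24 h; reporter RNA quantified by RT-PCR, 6-FAM labeling, HpaI digestion and capillary electrophoresis; internal background marker fitted upward versus DMSO.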

[5] = ATG_GAL4_TRANS: Attagene TRANS-FACTORIAL HepG2 Assay for GAL4 (Internal Marker) (AID 2282976; active = hit-call score of the fitted dose curve at least 0.9, where 1 is the maximum); conditions: HepG2 Attagene TRANS GAL4 internal marker reporter
Summary of the method: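 Liver HepG2 line bearing multiplexed GAL4-UAS reporter constructs; 24 h chemical treatment. Transcripts were quantified as fluorescent fragments on capillary electrophoresis after RT-PCR and HpaI cut, with activity fitted upward from DMSO.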

[6] = molecular target: Glucocorticoid receptor (Homo sapiens) (UniProt P04150); assay: ATG_GR_TRANS: Attagene TRANS-FACTORIAL HepG2 Assay for human Glucocorticoid Receptor (GR) (AID 2282978; active = hit-call score of the fitted dose curve at least 0.9, where 1 is the maximum;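 also: activators score as hits since higher reporter transcript over DMSO is fitted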); conditions: HepG2 Attagene TRANS GR reporter, mRNA transcription
Sequence of Glucocorticoid receptor (Homo sapiens) (P04150 whole entry, looked up, the tested form may be a part): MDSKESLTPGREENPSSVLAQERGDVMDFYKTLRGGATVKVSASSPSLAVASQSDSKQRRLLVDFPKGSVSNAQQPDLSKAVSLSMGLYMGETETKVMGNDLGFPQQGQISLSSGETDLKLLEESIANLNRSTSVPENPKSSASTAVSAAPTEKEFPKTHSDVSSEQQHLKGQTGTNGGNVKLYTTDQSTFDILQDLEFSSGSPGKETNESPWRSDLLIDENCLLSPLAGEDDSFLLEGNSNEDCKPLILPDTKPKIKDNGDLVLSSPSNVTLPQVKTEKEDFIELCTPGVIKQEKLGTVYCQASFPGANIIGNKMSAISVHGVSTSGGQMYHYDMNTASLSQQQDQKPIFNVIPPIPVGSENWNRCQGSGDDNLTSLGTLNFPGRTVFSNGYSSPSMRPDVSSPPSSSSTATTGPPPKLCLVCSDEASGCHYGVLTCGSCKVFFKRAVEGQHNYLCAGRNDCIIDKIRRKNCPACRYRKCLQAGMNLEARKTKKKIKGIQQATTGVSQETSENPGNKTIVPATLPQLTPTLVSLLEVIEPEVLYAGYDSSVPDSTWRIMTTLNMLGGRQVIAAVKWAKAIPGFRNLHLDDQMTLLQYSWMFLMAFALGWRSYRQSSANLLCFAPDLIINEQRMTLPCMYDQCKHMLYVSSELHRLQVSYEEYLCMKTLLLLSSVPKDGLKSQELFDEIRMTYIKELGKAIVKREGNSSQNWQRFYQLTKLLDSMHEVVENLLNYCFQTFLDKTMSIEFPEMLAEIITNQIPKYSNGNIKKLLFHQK
Summary of the method: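 HepG2 cells transiently transfected with GAL4-UAS reporter units and exogenous GR-Gal4 chimera, dosed 24 h. Reporter mRNA by RT-PCR, FAM labeling, HpaI digest and capillary electrophoresis; gain-of-signal fit versus DMSO.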

[7] = molecular target: Bile acid receptor (Homo sapiens) (UniProt Q96RI1); assay: ATG_FXR_TRANS: Attagene TRANS-FACTORIAL HepG2 Assay for Farnesoid X Receptor (FXR) (AID 2282979; active = hit-call score of the fitted dose curve at least 0.9, where 1 is the maximum;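 also: hits raise reporter mRNA above DMSO so AC50 marks FXR activation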); conditions: HepG2 Attagene TRANS FXR-GAL4 reporter transcription
Sequence of Bile acid receptor (Homo sapiens) (Q96RI1 whole entry, looked up, the tested form may be a part): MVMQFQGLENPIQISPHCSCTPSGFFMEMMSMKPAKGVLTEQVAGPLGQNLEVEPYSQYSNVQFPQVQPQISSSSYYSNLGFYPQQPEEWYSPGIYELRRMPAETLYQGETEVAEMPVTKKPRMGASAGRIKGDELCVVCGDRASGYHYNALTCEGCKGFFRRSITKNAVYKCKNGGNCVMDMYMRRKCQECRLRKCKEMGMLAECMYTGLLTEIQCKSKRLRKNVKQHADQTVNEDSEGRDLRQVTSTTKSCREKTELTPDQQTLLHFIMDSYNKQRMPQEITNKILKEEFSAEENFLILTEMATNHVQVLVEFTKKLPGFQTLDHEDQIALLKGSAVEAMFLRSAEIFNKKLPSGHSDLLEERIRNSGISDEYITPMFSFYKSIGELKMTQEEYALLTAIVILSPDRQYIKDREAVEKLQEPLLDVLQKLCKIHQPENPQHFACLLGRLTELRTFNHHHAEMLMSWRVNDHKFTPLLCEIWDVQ
Summary of the method: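 After 24 h chemical treatment of transfected HepG2 cells, GAL4-UAS reporter transcripts driven by an exogenous FXR-GAL4 fusion were measured by RT-PCR and capillary electrophoresis. Increases over DMSO were fitted.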

[8] = molecular target: Oxysterols receptor LXR-alpha (Homo sapiens) (UniProt Q13133); assay: ATG_LXRa_TRANS: Attagene TRANS-FACTORIAL HepG2 Assay for human Liver X Receptor alpha (LXRa) (AID 2282980; active = hit-call score of the fitted dose curve at least 0.9, where 1 is the maximum); conditions: HepG2 Attagene TRANS reporter, LXRa transactivation
Sequence of Oxysterols receptor LXR-alpha (Homo sapiens) (Q13133 whole entry, looked up, the tested form may be a part): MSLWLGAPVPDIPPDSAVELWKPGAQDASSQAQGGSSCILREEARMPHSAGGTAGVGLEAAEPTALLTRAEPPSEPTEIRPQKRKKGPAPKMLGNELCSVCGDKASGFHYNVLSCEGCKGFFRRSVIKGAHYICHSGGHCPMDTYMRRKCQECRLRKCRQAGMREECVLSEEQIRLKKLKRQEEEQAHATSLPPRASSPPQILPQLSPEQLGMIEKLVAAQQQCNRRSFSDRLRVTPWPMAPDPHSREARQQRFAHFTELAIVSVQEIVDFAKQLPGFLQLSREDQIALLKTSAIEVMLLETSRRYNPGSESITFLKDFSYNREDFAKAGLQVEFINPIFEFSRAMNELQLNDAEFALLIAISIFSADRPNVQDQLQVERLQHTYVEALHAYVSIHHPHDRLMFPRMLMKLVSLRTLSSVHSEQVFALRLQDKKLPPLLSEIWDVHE
Summary of the method: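 In this multiplexed TRANS system, compounds act on HepG2 cells carrying GAL4-UAS reporter units and a receptor-GAL4 fusion for 24 h. Induced reporter RNA is amplified, fluorescently labelled and sized by capillary electrophoresis, with DMSO as baseline.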

[9] = molecular target: Oxysterols receptor LXR-beta (Homo sapiens) (UniProt P55055); assay: ATG_LXRb_TRANS: Attagene TRANS-FACTORIAL HepG2 Assay for human Liver X Receptor beta (LXRb) (AID 2282981; active = hit-call score of the fitted dose curve at least 0.9, where 1 is the maximum); conditions: HepG2 Attagene TRANS GAL4-LXRb reporter, mRNA
Summary of the method: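 HepG2 cells transiently transfected with GAL4-UAS reporter units for chimeric NR-Gal4 proteins, dosed for 24 h. Reporter transcripts measured by RT-PCR and capillary electrophoresis; gain-of-signal fitting relative to DMSO.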

[10] = molecular target: Hepatocyte nuclear factor 4-alpha (Homo sapiens) (UniProt P41235); assay: ATG_HNF4a_TRANS: Attagene TRANS-FACTORIAL HepG2 Assay for human Hepatocyte Nuclear Factor 4 alpha (HNF4a) (AID 2282982; active = hit-call score of the fitted dose curve at least 0.9, where 1 is the maximum); conditions: HepG2 HNF4a transactivation reporter, mRNA readout
Sequence of Hepatocyte nuclear factor 4-alpha (Homo sapiens) (P41235 whole entry, looked up, the tested form may be a part): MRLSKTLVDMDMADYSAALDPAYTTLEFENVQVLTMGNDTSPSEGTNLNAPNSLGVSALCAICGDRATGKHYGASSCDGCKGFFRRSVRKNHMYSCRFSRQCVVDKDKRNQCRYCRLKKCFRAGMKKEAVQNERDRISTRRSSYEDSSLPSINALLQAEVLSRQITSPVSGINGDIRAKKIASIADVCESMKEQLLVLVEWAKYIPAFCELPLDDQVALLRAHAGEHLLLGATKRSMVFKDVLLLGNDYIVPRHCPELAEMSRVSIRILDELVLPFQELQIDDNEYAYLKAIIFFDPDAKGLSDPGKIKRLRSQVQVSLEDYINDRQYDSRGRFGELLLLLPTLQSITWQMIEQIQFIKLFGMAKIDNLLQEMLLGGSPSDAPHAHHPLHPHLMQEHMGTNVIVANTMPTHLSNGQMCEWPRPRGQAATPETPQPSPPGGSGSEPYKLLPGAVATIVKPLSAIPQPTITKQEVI
Summary of the method: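 HepG2 cells transiently transfected with HNF4a-Gal4 chimera and GAL4-UAS reporter units, dosed for 24 h. Reporter mRNA measured by RT-PCR, fluorescent primer extension and capillary electrophoresis; gain-of-signal fitted relative to DMSO.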

[11] = ATG_M_06_TRANS: Attagene TRANS-FACTORIAL HepG2 Assay for M06 Transcription Factor (Internal Marker) (AID 2282983; active = hit-call score of the fitted dose curve at least 0.9, where 1 is the maximum;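 also: reporter transcript level by RT-PCR then capillary electrophoresis fluorescence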); conditions: HepG2 Attagene TRANS M06 internal marker reporter
Summary of the method: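 Internal-marker background readout from a multiplexed TRANS reporter system in HepG2; 24 h dosing; mRNA induction quantified by RT-PCR plus capillary electrophoresis fluorescence; DMSO as negative control and baseline.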

[12] = molecular target: Transcriptional activator Myb (Homo sapiens) (UniProt P10242); assay: ATG_Myb_CIS: Attagene CIS-FACTORIAL HepG2 Assay for human Myeloblastosis (Myb) Proto-Oncogene Transcription Factor (AID 2282986); conditions: HepG2 Attagene CIS-FACTORIAL Myb reporter transcription; actives raise or lower the signal
Sequence of Transcriptional activator Myb (Homo sapiens) (P10242 whole entry, looked up): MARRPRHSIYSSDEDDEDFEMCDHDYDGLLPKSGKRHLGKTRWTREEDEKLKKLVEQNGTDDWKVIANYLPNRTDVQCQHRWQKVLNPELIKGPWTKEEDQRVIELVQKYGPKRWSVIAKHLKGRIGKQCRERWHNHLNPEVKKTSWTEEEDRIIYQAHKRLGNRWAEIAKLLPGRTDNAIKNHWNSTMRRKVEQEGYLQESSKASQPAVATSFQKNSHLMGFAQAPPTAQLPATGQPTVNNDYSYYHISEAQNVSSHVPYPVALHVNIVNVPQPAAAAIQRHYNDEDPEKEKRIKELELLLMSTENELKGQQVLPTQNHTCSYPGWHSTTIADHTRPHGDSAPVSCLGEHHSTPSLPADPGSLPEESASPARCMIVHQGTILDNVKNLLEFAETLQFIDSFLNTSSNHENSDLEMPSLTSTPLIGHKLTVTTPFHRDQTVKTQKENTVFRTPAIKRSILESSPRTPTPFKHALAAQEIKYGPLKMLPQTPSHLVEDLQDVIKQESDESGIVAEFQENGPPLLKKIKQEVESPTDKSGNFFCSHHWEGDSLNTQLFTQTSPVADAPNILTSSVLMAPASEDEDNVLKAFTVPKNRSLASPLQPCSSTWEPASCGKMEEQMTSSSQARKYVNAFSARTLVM
Summary of the method: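 Transiently transfected HepG2 cells carrying a multiplexed cis-promoter reporter set report endogenous Myb activity after 24 h compound exposure. Reporter mRNA is read by RT-PCR with capillary electrophoresis of fluorescent products, fitted bidirectionally against DMSO.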

[13] = ATG_NFI_CIS: Attagene CIS-FACTORIAL HepG2 Assay for human Nuclear Factor I (NFI) (AID 2282989); conditions: HepG2 cis-regulatory reporter, NFI response element transcription; actives raise or lower the signal
Summary of the method: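 After transient transfection of HepG2 with cis-promoter reporter constructs and 24 h dosing, RNA is reverse-transcribed, amplified, 6-FAM end-labelled and HpaI-digested before capillary analysis. Bidirectional curve fitting against DMSO.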

[14] = molecular target: Nuclear receptor subfamily 1 group I member 3 (Homo sapiens) (UniProt Q14994); assay: ATG_CAR_TRANS: Attagene TRANS-FACTORIAL HepG2 Assay for human Constitutive Androstane Receptor (CAR) (AID 2282969; active = hit-call score of the fitted dose curve at least 0.9, where 1 is the maximum;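 also: activators raise reporter mRNA above DMSO so AC50 marks induction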); conditions: HepG2 Attagene TRANS-FACTORIAL CAR reporter
Sequence of Nuclear receptor subfamily 1 group I member 3 (Homo sapiens) (Q14994 whole entry, looked up, the tested form may be a part): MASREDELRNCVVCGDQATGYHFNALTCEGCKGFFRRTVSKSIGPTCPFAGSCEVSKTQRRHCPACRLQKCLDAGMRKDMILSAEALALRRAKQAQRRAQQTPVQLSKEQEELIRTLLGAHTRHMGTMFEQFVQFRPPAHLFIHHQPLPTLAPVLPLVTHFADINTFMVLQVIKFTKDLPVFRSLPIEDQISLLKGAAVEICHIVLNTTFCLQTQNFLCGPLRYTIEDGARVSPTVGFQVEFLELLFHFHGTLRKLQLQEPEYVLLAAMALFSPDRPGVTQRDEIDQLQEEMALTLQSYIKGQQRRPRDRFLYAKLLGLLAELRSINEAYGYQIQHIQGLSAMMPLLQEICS
Summary of the method: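 HepG2 cells transiently transfected with GAL4-UAS reporter units; TRANS format reads activity of exogenous chimeric NR-Gal4 protein. After 24 h dosing, reporter mRNA quantified by RT-PCR, 6-FAM labelling and capillary electrophoresis; gain of signal fitted against DMSO.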

[15] = molecular target: Estrogen receptor (Homo sapiens) (UniProt P03372); assay: ATG_ERa_TRANS: Attagene TRANS-FACTORIAL HepG2 Assay for human Estrogen Receptor alpha (ERa) (AID 2282970; active = hit-call score of the fitted dose curve at least 0.9, where 1 is the maximum); conditions: HepG2 Attagene TRANS ERa GAL4 reporter, mRNA
Sequence of Estrogen receptor (Homo sapiens) (P03372 whole entry, looked up, the tested form may be a part): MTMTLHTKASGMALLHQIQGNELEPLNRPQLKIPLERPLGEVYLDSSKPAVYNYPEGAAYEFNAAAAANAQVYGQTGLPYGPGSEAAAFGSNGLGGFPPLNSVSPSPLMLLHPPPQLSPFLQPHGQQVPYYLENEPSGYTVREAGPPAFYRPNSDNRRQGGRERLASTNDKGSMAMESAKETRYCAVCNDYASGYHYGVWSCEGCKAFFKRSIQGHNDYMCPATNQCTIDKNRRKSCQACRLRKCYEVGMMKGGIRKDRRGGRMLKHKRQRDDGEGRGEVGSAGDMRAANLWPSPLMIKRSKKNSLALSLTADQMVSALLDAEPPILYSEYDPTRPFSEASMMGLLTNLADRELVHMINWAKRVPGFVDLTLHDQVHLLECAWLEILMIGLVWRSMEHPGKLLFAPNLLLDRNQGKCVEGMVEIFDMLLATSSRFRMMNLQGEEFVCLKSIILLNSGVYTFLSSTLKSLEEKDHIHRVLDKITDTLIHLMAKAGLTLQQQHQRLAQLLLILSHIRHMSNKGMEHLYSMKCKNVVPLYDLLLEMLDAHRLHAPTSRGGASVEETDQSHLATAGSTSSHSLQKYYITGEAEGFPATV
Summary of the method: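 Multiplexed cell-based reporter format in HepG2: chimeric ERa-Gal4 protein drives GAL4-UAS reporter transcription. Fluorescent reporter mRNA quantified by capillary electrophoresis 24 hours after dosing; endpoint fitted as signal gain against DMSO.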

[16] = molecular target: Nuclear respiratory factor 1 (Homo sapiens) (UniProt Q16656); assay: ATG_NRF1_CIS: Attagene CIS-FACTORIAL HepG2 Assay for human Nuclear Respiratory Factor 1 (NRF1) Orphan Gene (AID 2282987); conditions: HepG2 NRF1 cis-element reporter, Attagene multiplex; actives raise or lower the signal
Sequence of Nuclear respiratory factor 1 (Homo sapiens) (Q16656 whole entry, looked up): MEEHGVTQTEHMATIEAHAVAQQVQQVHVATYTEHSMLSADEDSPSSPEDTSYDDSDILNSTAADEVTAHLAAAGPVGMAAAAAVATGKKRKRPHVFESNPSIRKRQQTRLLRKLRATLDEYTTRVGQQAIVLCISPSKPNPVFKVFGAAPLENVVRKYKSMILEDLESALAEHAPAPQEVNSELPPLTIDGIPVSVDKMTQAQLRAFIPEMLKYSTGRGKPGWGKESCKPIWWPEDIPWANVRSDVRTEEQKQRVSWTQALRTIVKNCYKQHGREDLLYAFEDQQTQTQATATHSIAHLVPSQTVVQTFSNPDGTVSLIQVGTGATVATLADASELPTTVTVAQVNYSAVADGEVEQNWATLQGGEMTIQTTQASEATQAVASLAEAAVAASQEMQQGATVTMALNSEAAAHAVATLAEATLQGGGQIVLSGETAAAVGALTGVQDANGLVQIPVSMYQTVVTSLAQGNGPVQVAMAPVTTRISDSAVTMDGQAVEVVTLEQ
Summary of the method: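 HepG2 cells transiently transfected with multiple cis-regulated reporter units, exposed 24 h. Reporter mRNAs measured by RT-PCR, fluorescent labelling, HpaI digestion and capillary electrophoresis; bidirectional fitting against DMSO.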

[17] = molecular target: Steroid hormone receptor ERR1 (Homo sapiens) (UniProt P11474); assay: ATG_ERRa_TRANS: Attagene TRANS-FACTORIAL HepG2 Assay for human Estrogen-Related Receptor alpha (ERRa) (AID 2282971; active = hit-call score of the fitted dose curve at least 0.9, where 1 is the maximum); conditions: HepG2 Attagene TRANS reporter, ERRa transactivation
Summary of the method: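 Signal gain relative to DMSO for an ERRa-Gal4 chimeric receptor, read as reporter mRNA by RT-PCR/capillary electrophoresis. Human HepG2 liver cells, transient multiplex reporter transfection, 24 h chemical exposure.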

[18] = molecular target: Estrogen-related receptor gamma (Homo sapiens) (UniProt P62508); assay: ATG_ERRg_TRANS: Attagene TRANS-FACTORIAL HepG2 Assay for human Estrogen-Related Receptor gamma (ERRg) (AID 2282977; active = hit-call score of the fitted dose curve at least 0.9, where 1 is the maximum;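 also: hits increase reporter signal over DMSO so potencies reflect activators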); conditions: HepG2 Attagene TRANS reporter, ERRg transactivation
Sequence of Estrogen-related receptor gamma (Homo sapiens) (P62508 whole entry, looked up, the tested form may be a part): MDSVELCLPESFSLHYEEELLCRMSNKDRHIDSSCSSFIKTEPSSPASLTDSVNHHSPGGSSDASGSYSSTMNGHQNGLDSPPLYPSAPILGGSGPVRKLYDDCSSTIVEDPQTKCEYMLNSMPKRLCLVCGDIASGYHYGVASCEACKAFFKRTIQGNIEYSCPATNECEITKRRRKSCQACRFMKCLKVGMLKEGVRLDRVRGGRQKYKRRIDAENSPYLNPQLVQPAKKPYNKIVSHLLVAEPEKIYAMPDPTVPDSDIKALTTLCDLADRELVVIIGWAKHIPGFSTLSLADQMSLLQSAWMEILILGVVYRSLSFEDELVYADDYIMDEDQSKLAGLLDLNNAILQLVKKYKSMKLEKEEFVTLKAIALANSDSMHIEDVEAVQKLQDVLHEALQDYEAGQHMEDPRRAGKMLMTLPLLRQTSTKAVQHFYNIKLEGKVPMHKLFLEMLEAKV
Summary of the method: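 Transfect HepG2 with multiple GAL4-UAS reporter transcription units; dose chemicals 24 h; isolate RNA, reverse-transcribe with oligo(dT), PCR-amplify, label with 6-FAM, digest with HpaI; size fragments by capillary electrophoresis. DMSO serves as negative control.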

## CCN(CC)CCOc1ccc(C(=C(Cl)c2ccccc2)c2ccccc2)cc1
[1]
  AC50: 3.11 µM (active)
  outcome: inactive
[2]
  AC50: 3.11 µM (active) and 6.33 µM (active) and 1.3 µM (active)
  outcome: inactive
[3]
  AC50: 11.2 µM (active)
  outcome: inactive
[4]
  outcome: inactive
[5]
  outcome: inactive
[6]
  outcome: inactive
[7]
  AC50: 14.8 µM (active)
  outcome: inactive
[8]
  outcome: inactive
[9]
  outcome: inactive
[10]
  outcome: inactive
[11]
  outcome: inactive
[12]
  AC50: 14.5 µM (active)
  outcome: inactive
[13]
  AC50: 14.8 µM (active)
  outcome: inactive

## O=C(NS(=O)(=O)/C=C/c1cccs1)c1ccc(F)cc1Br
[1]
  outcome: inactive
[2]
  outcome: inactive
[14]
  outcome: inactive
[15]
  outcome: inactive
[3]
  outcome: inactive
[4]
  outcome: inactive
[5]
  outcome: inactive
[8]
  outcome: inactive
[12]
  outcome: inactive
[16]
  outcome: inactive
[13]
  outcome: inactive

## CC(COCC(C)OC(=O)c1ccccc1)OC(=O)c1ccccc1 (stereo not given)
[1]
  outcome: inactive
[2]
  outcome: inactive
[14]
  outcome: inactive
[17]
  outcome: inactive
[3]
  outcome: inactive
[18]
  outcome: inactive
[6]
  outcome: inactive
[7]
  outcome: inactive
[10]
  outcome: inactive
[11]
  outcome: inactive
[12]
  outcome: inactive
[13]
  outcome: inactive

## O=C1OC(c2ccc(O)cc2)(c2ccc(O)cc2)c2ccccc21
[1]
  outcome: inactive
[2]
  AC50: 6.27 µM (active)
[3]
  AC50: 30 µM (active)
[4]
  outcome: inactive
[12]
  outcome: inactive
[16]
  outcome: inactive
[13]
  AC50: 22.8 µM (active)

## OCC(CO)n1cnc(-c2ccc(F)cc2)c1-c1ccnc(Oc2ccccc2)n1
[1]
  outcome: inactive
[2]
  outcome: inactive
[14]
  outcome: inactive
[3]
  outcome: inactive
[4]
  outcome: inactive
[6]
  outcome: inactive
[9]
  outcome: inactive
[11]
  outcome: inactive
[12]
  outcome: inactive
[16]
  outcome: inactive
[13]
  outcome: inactive

## O=C(N[C@@H](c1ccccc1)[C@@H]1CCCCN1)c1cccc(C(F)(F)F)c1Cl
[1]
  outcome: inactive
[2]
  AC50: 20.4 µM (active)
[15]
  outcome: inactive
[17]
  outcome: inactive
[3]
  AC50: 33 µM (active)
[5]
  outcome: inactive
[18]
  outcome: inactive
[7]
  outcome: inactive
[8]
  outcome: inactive
[9]
  outcome: inactive
[11]
  outcome: inactive
[12]
  outcome: inactive
[16]
  AC50: 56.9 µM (active)
[13]
  outcome: inactive

## CCCCCCCCCCCCCCCCO
[1]
  outcome: inactive
[2]
  outcome: inactive
[14]
  outcome: inactive
[15]
  outcome: inactive
[3]
  outcome: inactive
[6]
  outcome: inactive
[10]
  outcome: inactive
[11]
  outcome: inactive
[12]
  outcome: inactive
[13]
  outcome: inactive

## CC1=C(C)S(=O)(=O)CCS1(=O)=O
[1]
  outcome: inactive
[2]
  outcome: inactive
[14]
  outcome: inactive
[15]
  outcome: inactive
[3]
  outcome: inactive
[11]
  outcome: inactive
[12]
  outcome: inactive
[13]
  outcome: inactive

## CN(C)C(=O)NC1(c2ccccc2)CCN(CC[C@@]2(c3ccc(F)c(F)c3)CN(C(=O)c3ccccc3)CCO2)CC1
[1]
  outcome: inactive
[2]
  AC50: 4.16 µM (active)
[3]
  outcome: inactive
[4]
  outcome: inactive
[6]
  outcome: inactive
[7]
  outcome: inactive
[12]
  outcome: inactive
[13]
  outcome: inactive

## Cc1ccc(C(C)(C)C)c(O)c1
[1]
  outcome: inactive
[2]
  AC50: 151 µM (active)
[15]
  AC50: 6.64 µM (active)
[3]
  AC50: 139 µM (active)
[18]
  outcome: inactive
[7]
  outcome: inactive
[11]
  outcome: inactive
[12]
  outcome: inactive
[16]
  outcome: inactive
[13]
  AC50: 141 µM (active)
